Experimental data taken from paper PMC7862700, “An all-to-all approach to the identification of sequence-specific readers for epigenetic DNA modifications on cytosine”.

Experiments:
Test in all cases: DAPPL (digital affinity profiling via proximity ligation, sequencing); 10 mM Tris-HCl pH 7.5, 50 mM NaCl, 1 mM DTT, 4% glycerol, room temperature, 30 min; GST-TFs on glutathione beads, 16-mer random dsDNA library, 0.1% formaldehyde crosslink after washing; high values mean tight binding
FLI1 = biological target: T1, FLI1 (Homo sapiens, UniProt Q01543 1-452); settings: protein: recombinant; tags: N-terminal GST; dsDNA, one strand shown
T1 sequence: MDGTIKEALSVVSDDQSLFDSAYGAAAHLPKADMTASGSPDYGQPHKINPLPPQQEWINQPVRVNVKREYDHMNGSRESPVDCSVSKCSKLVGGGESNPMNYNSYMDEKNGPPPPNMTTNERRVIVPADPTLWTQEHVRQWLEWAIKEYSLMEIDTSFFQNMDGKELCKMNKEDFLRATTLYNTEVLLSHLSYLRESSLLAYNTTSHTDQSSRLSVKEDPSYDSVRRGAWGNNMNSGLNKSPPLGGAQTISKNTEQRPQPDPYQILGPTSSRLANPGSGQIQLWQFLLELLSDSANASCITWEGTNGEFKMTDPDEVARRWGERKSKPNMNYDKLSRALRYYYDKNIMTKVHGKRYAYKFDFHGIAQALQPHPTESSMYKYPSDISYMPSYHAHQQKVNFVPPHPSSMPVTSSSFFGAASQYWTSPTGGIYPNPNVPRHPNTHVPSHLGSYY
In short: (§1)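 Binding signal is defined as a hexamer's read frequency for one factor over its frequency for the tag-only sample. To obtain reads, GST-fused human transcription factors were expressed in yeast, captured on glutathione beads, barcoded with DNA and pooled with that sample. Pools met 200 nmole of a 16-mer random double-stranded DNA library in Tris/NaCl/DTT/glycerol buffer for 30 min at room temperature before washing, 0.1% formaldehyde crosslinking, proximity ligation (BsaI/T4 ligase, 1 h, 37 °C), PCR and Illumina NextSeq500 sequencing.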

ELK1 = biological target: T2, ELK1 (Homo sapiens, UniProt P19419 1-428); settings: protein: recombinant; tags: N-terminal GST; dsDNA, one strand shown
T2 sequence: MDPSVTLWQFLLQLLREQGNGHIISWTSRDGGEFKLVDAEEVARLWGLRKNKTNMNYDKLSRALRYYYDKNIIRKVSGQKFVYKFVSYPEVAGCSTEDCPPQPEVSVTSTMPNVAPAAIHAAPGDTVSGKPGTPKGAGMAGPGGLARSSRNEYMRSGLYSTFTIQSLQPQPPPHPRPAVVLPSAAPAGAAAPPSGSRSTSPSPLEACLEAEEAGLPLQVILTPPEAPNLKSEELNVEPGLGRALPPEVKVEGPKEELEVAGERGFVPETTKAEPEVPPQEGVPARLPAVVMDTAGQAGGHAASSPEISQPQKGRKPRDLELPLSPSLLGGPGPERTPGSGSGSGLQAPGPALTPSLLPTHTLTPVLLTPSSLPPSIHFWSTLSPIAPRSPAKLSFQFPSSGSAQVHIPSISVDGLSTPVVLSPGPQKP
In short: as §1

GABPA = biological target: T3, GABPA (Homo sapiens, UniProt Q06546 1-454); settings: protein: recombinant; tags: N-terminal GST; dsDNA, one strand shown
T3 sequence: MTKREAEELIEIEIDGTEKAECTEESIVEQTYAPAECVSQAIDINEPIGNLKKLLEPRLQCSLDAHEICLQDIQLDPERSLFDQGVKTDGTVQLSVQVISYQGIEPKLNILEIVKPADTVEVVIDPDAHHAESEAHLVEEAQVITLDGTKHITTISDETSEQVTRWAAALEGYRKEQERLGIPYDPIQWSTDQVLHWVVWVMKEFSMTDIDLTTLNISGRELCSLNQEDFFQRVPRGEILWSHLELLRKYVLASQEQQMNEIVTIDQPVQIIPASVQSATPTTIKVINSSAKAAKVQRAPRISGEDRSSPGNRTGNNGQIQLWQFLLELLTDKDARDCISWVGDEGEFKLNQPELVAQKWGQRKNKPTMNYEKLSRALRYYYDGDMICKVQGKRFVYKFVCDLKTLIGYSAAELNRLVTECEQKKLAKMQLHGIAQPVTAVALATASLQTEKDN
In short: as §1

ERG = biological target: T4, ERG (Homo sapiens, UniProt P11308 1-479); settings: protein: recombinant; tags: N-terminal GST; dsDNA, one strand shown
T4 sequence: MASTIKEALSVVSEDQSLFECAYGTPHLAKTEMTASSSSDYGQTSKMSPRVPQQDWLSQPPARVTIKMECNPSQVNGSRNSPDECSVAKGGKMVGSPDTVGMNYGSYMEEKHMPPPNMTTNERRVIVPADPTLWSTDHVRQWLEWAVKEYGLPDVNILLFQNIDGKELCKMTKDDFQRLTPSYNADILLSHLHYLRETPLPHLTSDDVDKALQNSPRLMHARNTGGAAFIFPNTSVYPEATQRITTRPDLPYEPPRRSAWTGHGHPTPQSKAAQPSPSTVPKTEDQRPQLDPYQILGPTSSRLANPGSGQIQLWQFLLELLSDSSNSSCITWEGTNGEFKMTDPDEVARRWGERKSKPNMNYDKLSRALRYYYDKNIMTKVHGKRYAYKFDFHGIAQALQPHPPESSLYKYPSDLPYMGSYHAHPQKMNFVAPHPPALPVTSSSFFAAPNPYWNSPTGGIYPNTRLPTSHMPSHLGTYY
In short: as §1

ELF1 = ELF1 (Homo sapiens, UniProt P32519 1-619); settings: protein: recombinant; tags: N-terminal GST; dsDNA, one strand shown
Chain of ELF1 (P32519 whole entry): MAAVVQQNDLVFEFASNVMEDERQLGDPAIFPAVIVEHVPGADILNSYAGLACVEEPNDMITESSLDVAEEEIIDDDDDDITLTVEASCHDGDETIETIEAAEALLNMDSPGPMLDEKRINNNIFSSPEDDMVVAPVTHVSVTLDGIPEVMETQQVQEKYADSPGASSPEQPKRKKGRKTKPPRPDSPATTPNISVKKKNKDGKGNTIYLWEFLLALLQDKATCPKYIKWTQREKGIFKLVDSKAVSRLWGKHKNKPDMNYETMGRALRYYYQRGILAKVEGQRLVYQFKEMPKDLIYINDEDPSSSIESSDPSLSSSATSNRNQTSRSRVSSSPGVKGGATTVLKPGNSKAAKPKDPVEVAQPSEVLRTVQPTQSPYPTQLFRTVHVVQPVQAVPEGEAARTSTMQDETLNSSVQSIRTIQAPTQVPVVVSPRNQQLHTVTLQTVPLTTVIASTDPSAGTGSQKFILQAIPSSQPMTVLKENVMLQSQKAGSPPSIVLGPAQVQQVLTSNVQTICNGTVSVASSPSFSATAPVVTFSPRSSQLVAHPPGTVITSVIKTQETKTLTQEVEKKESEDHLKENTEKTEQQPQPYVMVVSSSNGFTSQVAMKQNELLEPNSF
In short: as §1

EHF = biological target: T5, EHF (Homo sapiens, UniProt Q9NZC4 1-300); settings: protein: recombinant; tags: N-terminal GST; dsDNA, one strand shown
T5 sequence: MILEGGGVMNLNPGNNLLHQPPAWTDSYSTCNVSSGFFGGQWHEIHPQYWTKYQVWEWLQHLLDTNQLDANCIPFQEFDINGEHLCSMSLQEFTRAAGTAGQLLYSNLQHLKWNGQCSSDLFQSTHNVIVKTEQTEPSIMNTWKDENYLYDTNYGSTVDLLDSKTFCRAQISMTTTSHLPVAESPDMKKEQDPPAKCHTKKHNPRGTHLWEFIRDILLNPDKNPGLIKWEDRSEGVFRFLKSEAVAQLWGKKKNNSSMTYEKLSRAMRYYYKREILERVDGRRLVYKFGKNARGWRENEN
In short: as §1

SPI1 = SPI1 (Homo sapiens, UniProt P17947 1-270); settings: protein: recombinant; tags: N-terminal GST; dsDNA, one strand shown
In short: as §1

SPIB = SPIB (Homo sapiens, UniProt Q01892 1-262); settings: protein: recombinant; tags: N-terminal GST; dsDNA, one strand shown
Chain of SPIB (Q01892 whole entry): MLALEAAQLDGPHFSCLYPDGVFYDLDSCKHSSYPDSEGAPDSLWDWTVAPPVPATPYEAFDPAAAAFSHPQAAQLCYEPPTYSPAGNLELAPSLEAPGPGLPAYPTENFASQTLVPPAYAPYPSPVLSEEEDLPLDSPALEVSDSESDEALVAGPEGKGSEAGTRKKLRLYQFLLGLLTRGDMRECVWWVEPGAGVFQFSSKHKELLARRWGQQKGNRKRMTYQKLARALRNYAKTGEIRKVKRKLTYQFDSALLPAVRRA
In short: as §1

ELK3 = biological target: T6, ELK3 (Homo sapiens, UniProt P41970 1-407); settings: protein: recombinant; tags: N-terminal GST; dsDNA, one strand shown
T6 sequence: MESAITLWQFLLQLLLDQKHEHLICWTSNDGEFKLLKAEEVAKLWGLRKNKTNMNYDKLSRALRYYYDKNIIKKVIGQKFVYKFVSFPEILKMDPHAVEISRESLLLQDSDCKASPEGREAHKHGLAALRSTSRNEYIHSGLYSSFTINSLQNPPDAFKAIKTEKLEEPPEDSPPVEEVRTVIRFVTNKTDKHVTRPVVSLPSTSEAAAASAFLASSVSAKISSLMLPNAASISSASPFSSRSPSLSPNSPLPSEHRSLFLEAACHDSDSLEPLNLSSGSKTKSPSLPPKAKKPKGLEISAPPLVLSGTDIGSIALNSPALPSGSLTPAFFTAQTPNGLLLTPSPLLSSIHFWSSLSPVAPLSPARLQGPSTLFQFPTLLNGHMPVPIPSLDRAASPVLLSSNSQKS
In short: as §1

FEV = biological target: T7, FEV (Homo sapiens, UniProt Q99581 1-238); settings: protein: recombinant; tags: N-terminal GST; dsDNA, one strand shown
T7 sequence: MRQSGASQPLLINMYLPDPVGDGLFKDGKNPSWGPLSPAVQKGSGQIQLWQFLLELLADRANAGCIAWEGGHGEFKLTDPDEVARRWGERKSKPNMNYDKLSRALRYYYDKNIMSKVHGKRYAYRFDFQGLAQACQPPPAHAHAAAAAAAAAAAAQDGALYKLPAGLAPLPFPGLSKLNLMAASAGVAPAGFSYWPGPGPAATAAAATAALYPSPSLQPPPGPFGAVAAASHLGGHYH
In short: as §1

ETV5 = ETV5 (Homo sapiens, UniProt P41161 1-510); settings: protein: recombinant; tags: N-terminal GST; dsDNA, one strand shown
Chain of ETV5 (P41161 whole entry): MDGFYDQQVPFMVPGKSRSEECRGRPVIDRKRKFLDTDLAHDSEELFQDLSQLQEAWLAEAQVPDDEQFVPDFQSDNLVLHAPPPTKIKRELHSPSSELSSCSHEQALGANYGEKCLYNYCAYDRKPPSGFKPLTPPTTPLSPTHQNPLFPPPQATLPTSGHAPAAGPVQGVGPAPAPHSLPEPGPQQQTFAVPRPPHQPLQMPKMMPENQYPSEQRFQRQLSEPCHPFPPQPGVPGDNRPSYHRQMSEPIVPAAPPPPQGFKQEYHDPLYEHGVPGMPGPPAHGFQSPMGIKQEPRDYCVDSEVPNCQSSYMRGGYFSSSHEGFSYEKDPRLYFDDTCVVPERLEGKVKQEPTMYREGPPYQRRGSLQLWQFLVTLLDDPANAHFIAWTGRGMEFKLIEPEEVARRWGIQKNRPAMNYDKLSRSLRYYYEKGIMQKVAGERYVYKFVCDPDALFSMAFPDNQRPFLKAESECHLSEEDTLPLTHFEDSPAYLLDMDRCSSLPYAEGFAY
In short: as §1

HSF1 = HSF1 (Homo sapiens, UniProt Q00613 1-529); settings: protein: recombinant; tags: N-terminal GST; chain copies: 3; dsDNA, one strand shown
Chain of HSF1 (Q00613 whole entry): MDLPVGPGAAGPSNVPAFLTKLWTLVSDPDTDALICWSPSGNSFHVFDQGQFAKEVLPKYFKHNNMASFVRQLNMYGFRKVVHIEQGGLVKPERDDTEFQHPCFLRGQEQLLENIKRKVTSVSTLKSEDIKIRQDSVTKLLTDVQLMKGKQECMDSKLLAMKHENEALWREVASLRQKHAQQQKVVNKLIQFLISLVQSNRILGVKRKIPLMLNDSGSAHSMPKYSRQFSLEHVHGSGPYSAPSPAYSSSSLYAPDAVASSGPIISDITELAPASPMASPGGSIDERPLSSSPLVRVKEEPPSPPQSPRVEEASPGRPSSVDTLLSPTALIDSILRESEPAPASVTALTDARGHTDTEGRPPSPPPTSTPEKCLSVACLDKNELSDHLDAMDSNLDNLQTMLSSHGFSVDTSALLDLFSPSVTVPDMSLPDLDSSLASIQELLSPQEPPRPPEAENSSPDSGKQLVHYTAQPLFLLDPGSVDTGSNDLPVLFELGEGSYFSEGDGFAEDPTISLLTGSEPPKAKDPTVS
In short: as §1

SPIC = biological target: T8, SPIC (Homo sapiens, UniProt Q8N5J4 1-248); settings: protein: recombinant; tags: N-terminal GST; dsDNA, one strand shown
T8 sequence: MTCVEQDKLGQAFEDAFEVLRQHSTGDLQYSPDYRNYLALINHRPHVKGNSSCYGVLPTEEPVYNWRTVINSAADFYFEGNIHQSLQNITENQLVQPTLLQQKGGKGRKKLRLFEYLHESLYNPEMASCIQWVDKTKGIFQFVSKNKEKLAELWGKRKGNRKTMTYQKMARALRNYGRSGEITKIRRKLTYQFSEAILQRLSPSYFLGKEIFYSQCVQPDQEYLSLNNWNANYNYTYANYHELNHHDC
In short: as §1

ELF4 = ELF4 (Homo sapiens, UniProt Q99607 1-663); settings: protein: recombinant; tags: N-terminal GST; dsDNA, one strand shown
Chain of ELF4 (Q99607 whole entry): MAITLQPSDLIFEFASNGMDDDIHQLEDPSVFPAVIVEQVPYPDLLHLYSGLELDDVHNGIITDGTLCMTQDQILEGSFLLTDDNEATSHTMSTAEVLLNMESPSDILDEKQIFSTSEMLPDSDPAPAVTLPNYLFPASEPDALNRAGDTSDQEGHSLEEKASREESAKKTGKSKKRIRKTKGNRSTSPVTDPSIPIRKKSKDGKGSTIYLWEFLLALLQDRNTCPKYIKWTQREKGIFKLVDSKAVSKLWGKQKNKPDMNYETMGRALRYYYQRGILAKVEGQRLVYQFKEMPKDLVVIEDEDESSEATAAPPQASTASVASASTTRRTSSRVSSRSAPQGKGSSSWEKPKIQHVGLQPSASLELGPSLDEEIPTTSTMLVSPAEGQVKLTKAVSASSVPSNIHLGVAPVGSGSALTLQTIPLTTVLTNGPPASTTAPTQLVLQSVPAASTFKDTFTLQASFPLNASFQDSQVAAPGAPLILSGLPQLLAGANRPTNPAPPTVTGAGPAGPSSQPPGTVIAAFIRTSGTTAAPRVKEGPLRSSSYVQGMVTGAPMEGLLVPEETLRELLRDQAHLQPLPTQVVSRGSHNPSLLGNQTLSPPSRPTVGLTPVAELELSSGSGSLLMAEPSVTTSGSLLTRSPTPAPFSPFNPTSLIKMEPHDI
In short: as §1

ELK4 = biological target: T9, ELK4 (Homo sapiens, UniProt P28324-2 1-405); settings: protein: recombinant; tags: N-terminal GST; dsDNA, one strand shown
T9 sequence: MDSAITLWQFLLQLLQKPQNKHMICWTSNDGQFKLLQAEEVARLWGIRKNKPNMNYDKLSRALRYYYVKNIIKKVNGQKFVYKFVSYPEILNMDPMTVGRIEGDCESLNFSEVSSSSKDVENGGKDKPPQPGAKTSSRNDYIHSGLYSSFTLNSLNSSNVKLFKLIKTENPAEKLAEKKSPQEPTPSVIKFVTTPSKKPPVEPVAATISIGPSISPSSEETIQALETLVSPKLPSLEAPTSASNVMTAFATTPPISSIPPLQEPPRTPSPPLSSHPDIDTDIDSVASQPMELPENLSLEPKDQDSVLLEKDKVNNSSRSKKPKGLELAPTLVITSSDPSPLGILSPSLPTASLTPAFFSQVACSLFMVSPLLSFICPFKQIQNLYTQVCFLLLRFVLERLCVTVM
In short: as §1

ETV2 = biological target: T10, ETV2 (Homo sapiens, UniProt O00321 1-342); settings: protein: recombinant; tags: N-terminal GST; dsDNA, one strand shown
T10 sequence: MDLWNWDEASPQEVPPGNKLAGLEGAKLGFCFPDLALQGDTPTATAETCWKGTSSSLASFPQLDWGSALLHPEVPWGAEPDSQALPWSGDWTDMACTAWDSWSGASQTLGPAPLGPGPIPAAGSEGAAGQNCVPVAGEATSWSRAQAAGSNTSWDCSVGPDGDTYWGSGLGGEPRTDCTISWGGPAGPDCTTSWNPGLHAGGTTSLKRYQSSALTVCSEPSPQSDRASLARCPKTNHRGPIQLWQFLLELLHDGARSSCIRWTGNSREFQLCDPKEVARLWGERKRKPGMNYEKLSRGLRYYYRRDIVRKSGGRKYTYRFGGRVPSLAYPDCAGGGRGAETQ
In short: as §1

ELF3 = biological target: T11, ELF3 (Homo sapiens, UniProt P78545 1-371); settings: protein: recombinant; tags: N-terminal GST; dsDNA, one strand shown
T11 sequence: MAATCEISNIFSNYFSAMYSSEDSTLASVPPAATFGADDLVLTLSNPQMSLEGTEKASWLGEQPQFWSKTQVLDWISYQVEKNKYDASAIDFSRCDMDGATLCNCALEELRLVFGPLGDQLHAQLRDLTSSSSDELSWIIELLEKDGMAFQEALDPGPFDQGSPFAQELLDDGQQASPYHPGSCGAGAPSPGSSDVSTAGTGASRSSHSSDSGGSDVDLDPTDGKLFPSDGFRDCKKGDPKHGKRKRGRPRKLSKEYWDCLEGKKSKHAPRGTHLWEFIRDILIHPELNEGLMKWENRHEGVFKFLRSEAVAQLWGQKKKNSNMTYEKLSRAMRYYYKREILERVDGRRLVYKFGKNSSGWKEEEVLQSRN
In short: as §1

CRX = CRX (Homo sapiens, UniProt O43186 1-299); settings: protein: recombinant; tags: N-terminal GST; dsDNA, one strand shown
Chain of CRX (O43186 whole entry): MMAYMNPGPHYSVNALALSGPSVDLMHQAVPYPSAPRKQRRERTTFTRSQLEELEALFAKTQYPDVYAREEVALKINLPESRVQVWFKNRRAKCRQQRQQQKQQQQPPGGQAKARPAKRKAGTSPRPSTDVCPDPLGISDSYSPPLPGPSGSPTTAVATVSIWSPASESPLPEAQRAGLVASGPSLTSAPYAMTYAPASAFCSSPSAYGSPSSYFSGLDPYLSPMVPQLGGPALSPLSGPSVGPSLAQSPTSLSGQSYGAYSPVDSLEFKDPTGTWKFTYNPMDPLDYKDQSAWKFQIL
In short: as §1

ETV1 = ETV1 (Homo sapiens, UniProt P50549 1-477); settings: protein: recombinant; tags: N-terminal GST; dsDNA, one strand shown
Chain of ETV1 (P50549 whole entry): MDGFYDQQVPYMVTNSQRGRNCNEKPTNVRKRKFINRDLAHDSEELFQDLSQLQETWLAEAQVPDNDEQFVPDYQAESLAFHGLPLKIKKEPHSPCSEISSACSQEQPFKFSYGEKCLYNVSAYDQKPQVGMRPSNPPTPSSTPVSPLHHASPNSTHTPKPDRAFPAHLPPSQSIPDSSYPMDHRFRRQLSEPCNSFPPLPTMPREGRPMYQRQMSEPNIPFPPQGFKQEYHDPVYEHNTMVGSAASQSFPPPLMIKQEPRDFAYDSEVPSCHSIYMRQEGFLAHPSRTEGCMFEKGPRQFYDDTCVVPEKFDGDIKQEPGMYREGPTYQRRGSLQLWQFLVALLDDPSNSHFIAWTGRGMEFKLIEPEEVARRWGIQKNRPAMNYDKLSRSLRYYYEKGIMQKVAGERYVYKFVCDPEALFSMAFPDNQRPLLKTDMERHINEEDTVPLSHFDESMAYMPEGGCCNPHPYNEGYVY
In short: as §1

Q: What does the source list for AAGCAT?
A: binding signal (FLI1): 1.09 fold enrichment (6-mer frequency, TF over GST control); binding signal (ELK1): 1.09 fold enrichment (6-mer frequency, TF over GST control); binding signal (GABPA): 1.14 fold enrichment (6-mer frequency, TF over GST control); binding signal (ERG): 1.13 fold enrichment (6-mer frequency, TF over GST control); binding signal (ELF1): 1.09 fold enrichment (6-mer frequency, TF over GST control); binding signal (EHF): 1.06 fold enrichment (6-mer frequency, TF over GST control); binding signal (SPI1): 1.06 fold enrichment (6-mer frequency, TF over GST control); binding signal (SPIB): 1.14 fold enrichment (6-mer frequency, TF over GST control); binding signal (ELK3): 1.04 fold enrichment (6-mer frequency, TF over GST control); binding signal (FEV): 1.07 fold enrichment (6-mer frequency, TF over GST control); binding signal (ETV5): 1.06 fold enrichment (6-mer frequency, TF over GST control); binding signal (HSF1): 1.15 fold enrichment (6-mer frequency, TF over GST control); binding signal (SPIC): 1.06 fold enrichment (6-mer frequency, TF over GST control); binding signal (ELF4): 1.13 fold enrichment (6-mer frequency, TF over GST control); binding signal (ELK4): 1.19 fold enrichment (6-mer frequency, TF over GST control); binding signal (ETV2): 1.06 fold enrichment (6-mer frequency, TF over GST control); binding signal (ELF3): 1.17 fold enrichment (6-mer frequency, TF over GST control); binding signal (CRX): 1.14 fold enrichment (6-mer frequency, TF over GST control); binding signal (ETV1): 1.04 fold enrichment (6-mer frequency, TF over GST control)
